The full ranking holds about 33,000 sequences; the median of “E-score (-0.5 to 0.5)” is about -0.035, and the highest 2% start at about 0.35. For the sample, the highest values were picked, then their nearest neighbours and some sequences at random.
target: T1, Pdr3 (UniProt P33200); assay: PBM E-score (8-mer binding enrichment) (E-score (-0.5 to 0.5)); higher = stronger / more preferred TF binding; details: protein concentration: 200 nM; construct: GST-full length
T1 sequence: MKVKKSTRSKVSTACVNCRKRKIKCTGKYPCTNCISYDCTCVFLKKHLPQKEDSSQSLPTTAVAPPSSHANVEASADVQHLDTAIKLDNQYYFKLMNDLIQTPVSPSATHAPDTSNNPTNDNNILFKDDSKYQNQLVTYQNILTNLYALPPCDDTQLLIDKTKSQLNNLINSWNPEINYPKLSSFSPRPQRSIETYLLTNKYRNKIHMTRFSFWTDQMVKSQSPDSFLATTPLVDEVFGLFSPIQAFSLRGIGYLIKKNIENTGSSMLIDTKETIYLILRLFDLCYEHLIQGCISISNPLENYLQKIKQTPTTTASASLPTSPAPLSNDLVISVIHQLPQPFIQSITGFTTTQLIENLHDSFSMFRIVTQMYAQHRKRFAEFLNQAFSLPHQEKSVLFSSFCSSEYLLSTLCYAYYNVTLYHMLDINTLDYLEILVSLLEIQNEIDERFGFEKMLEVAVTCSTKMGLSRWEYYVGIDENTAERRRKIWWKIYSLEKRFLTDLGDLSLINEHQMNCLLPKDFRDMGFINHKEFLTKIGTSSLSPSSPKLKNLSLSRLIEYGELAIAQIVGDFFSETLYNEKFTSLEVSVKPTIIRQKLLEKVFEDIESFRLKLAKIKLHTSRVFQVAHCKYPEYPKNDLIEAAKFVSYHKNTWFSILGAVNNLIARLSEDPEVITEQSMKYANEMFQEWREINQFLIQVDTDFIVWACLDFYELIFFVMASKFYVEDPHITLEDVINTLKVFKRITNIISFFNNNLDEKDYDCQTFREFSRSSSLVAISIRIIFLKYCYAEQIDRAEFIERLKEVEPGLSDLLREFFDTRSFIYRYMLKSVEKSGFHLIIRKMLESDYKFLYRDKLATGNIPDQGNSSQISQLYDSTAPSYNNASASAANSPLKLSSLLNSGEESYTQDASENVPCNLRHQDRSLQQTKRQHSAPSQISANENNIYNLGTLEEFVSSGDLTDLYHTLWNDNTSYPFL
Procedure: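 Universal 'all 10-mer' protein binding microarrays (Agilent AMADID 015681) probed with GST-tagged S. cerevisiae TFs (full-length or DBD) made by in vitro transcription/translation (PURExpress), about 100-200 nM. Bound TF was detected with fluorescent anti-GST. Each ungapped 8-mer (which stands for itself and its reverse complement) is scored by the PBM enrichment score (E-score), a modified Wilcoxon-Mann-Whitney statistic from -0.5 to +0.5, computed with the Universal PBM Analysis Suite. Scale: above 0.35 generally sequence-specific binding.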

| Sequence | PBM E-score |
| --- | --- |
| GCCGGCGA | 0.36 |
| ACCGGACT | 0.285 |
| AGGACCCG | 0.17 |
| AATACGGA | 0.351 |
| AGGGCCTG | -0.195 |
| ATGCGCGA | 0.0846 |
| AAACCAGT | -0.227 |
| CAGGGACA | 0.0593 |
| AGCCCGAG | -0.044 |
| GGACGGTA | 0.118 |
| AGGCAGCA | -0.0599 |
| AAACCTCA | 0.109 |
| ATATCCGC | 0.333 |
| CGATCTTC | 0.0584 |
| GGCGGAAA | 0.361 |
| GCGACCTA | 0.0108 |
| AGGAAGAG | -0.0084 |
| ATGGAACA | -0.0996 |
| AAGCCGGC | 0.366 |
| ATAATCAT | 0.0794 |
| TGGGAACA | 0.0839 |
| AATATTCC | 0.362 |
| AGGAGATA | -0.182 |
| ACAACGGT | -0.0457 |
| CATGTTTA | -0.0824 |
| CAAAAACC | 0.0333 |

| Sequence | PBM E-score |
| --- | --- |
| TAGCCGAA | 0.0812 |
| CGTGGAAG | 0.208 |
| CAGAATAG | -0.0833 |
| CTAGTCTC | -0.269 |
| ATTATCCG | 0.388 |
| CACCCAGC | -0.0529 |
| ACCGCGCA | 0.0742 |
| GTCCCAAA | -0.154 |
| GCAAGATA | -0.00203 |
| ATGTTGCG | 0.091 |
| CTGGAAGC | -0.322 |
| ATTTTCTA | -0.183 |
| ATACAGCG | -0.116 |
| GGGAAACA | 0.161 |
| AACCGCCA | -0.0357 |
| CTCGCGAG | 0.192 |
| CTTAGGGA | -0.353 |
| GTTCCAAA | -0.00321 |
| AAGGAAGG | -0.205 |
| CTCGCGAC | 0.0674 |
| CTGGTTCC | 0.264 |
| GGGATCCA | 0.222 |
| AACGGATC | 0.367 |
| CGTGCCTC | -0.0179 |
| ACCTCTTC | -0.0577 |
| ATGGTGAC | -0.245 |

| Sequence | PBM E-score |
| --- | --- |
| AATTTGTG | 0.159 |
| CATTCCGG | 0.451 |
| CAATCCGA | 0.271 |
| ATTCCACA | 0.204 |
| GGCCGGCC | 0.326 |
| CACGCGTG | 0.283 |
| CGGAATCC | 0.461 |
| ACGGGCCA | 0.117 |
| AGCCGGGG | 0.152 |
| CGCCGACG | 0.0962 |
| CTTTCCTC | -0.162 |
| CTCCTCAA | -0.152 |
| GCGGGCAC | 0.216 |
| AACCGCGA | 0.277 |
| AGTCGGAG | 0.134 |
| AGATTCCT | -0.088 |
| AGATCCGG | 0.362 |
| CCCGCCGC | 0.27 |
| CTCCGTAC | 0.162 |
| GGAGGAAA | 0.0123 |
| TCAATAGA | -0.262 |
| ATCCGGAT | 0.465 |
| CTCGGAAC | 0.474 |
| CTCGGACC | 0.359 |
| ACCTCAAG | -0.0979 |
| ACCCAGAG | -0.132 |

| Sequence | PBM E-score |
| --- | --- |
| CTCCGAGA | 0.274 |
| AAGCCGGT | 0.199 |
| CTGGTCTA | -0.254 |
| ATAACGCG | 0.168 |
| AAGGCTTG | -0.0886 |
| CCGGGTAC | 0.303 |
| GCCCAGGC | -0.138 |
| GACTCGGA | 0.39 |
| ATCTCCGC | 0.292 |
| TACCCGGA | 0.381 |
| GTGCCGGA | 0.369 |
| AAACTTAG | -0.216 |
| ATCAGCGA | -0.0101 |
| CCCCGAAG | 0.144 |
| CGGCGGAG | 0.372 |
| GACTAACC | -0.2 |
| CAGGCGGG | 0.0666 |
| ATCCCGGA | 0.417 |
| ACCCATCA | -0.129 |
| AAGGGATT | -0.172 |
| ATCCCACC | 0.266 |
| CCTAGACG | 0.012 |
| GACGGACA | 0.335 |
| AGGATGCA | -0.117 |
| CAGCGGCG | 0.154 |
| TGTCGGAA | 0.383 |

| Sequence | PBM E-score |
| --- | --- |
| AACCGCGG | 0.457 |
| GTCTTCAA | -0.189 |
| AATCCTAG | -0.108 |
| ACCCGGAT | 0.31 |
| CCCGAATA | 0.14 |
| ACACCGGA | 0.357 |
| CGGAAGAG | 0.365 |
| CACGGACG | 0.324 |
| ATGCGAAG | -0.0662 |
| GCGGATCA | 0.296 |
| AGGCATTA | -0.12 |
| CGGTACCG | 0.362 |
| CTACCGAA | -0.0817 |
| TCGAGGCA | -0.123 |
| GCGGGCCA | 0.0261 |
| AAATAGTA | 0.152 |
| CCGGATAG | 0.347 |
| AACGTCAA | -0.146 |
| CGGATATA | 0.346 |
| TCCCGAAA | 0.206 |
| GCTTGGTA | -0.168 |
| CACCGGGG | 0.0593 |
| CGCTACCG | 0.141 |
| CGGAAAGA | 0.428 |
| AAATGATG | 0.133 |
| GTCCCGGA | 0.394 |

| Sequence | PBM E-score |
| --- | --- |
| ATCCCTGG | -0.0752 |
| ATGCCAGC | -0.22 |
| GTCGCGAC | 0.38 |
| TCGGATAA | 0.307 |
| CTCCGGAA | 0.441 |
| GGCCAGAC | 0.075 |
| ATCCTGGG | -0.104 |
| AGCAGACT | -0.189 |
| AATTCGGG | 0.153 |
| AGCGGAAG | 0.341 |
| GATCGGAC | 0.362 |
| CACACCGC | 0.166 |
| AGTCCGCG | 0.364 |
| AGCCGGAT | 0.391 |
| CCCGGTGC | 0.215 |
| GGAAGATA | 0.234 |
| AGATCCGC | 0.351 |
| CCCCGGTA | 0.122 |
| CGCCGTCC | 0.115 |
| CCGGGAGA | 0.369 |
| AAGCCCGT | -0.162 |
| CCCGTTCC | 0.347 |
| CCTCTAGC | -0.247 |
| GGCCGATA | 0.0764 |
| AGTGTTCC | 0.301 |
| CATCCGGA | 0.426 |

| Sequence | PBM E-score |
| --- | --- |
| AGCGGAAC | 0.457 |
| ACAGGGTA | -0.12 |
| CAGATGCA | -0.278 |
| CCGGTCGA | 0.167 |
| CAGGCACA | -0.171 |
| GACTAGAA | -0.203 |
| GATCCCAA | 0.0388 |
| CCGGGAAA | 0.344 |
| CAGTTGGA | -0.0903 |
| CGCAATGC | -0.0405 |
| ATCGCATC | 0.121 |
| ACCGCGTC | 0.0777 |
| AAGGGTCC | 0.205 |
| AAAGACTA | -0.113 |
| GGCAAACC | -0.147 |
| GGGAACAA | 0.188 |
| CATCCCGC | 0.315 |
| TCTCGGAA | 0.444 |
| CCCCGAAC | 0.129 |
| ACGGGTCC | 0.186 |
| ACGATCCA | -0.0267 |

From the supplement of paper PMC3334620
